HCMV inh: human cytomegalovirus inhibition. HFF cells, HCMV-luciferase reporter, 72 h; hits give low values. activity change, negative = inhibition, % at 57.5 µM. actives 4.5% (n = 410,000); in the data active = activity change below about -60%; inconclusive = no clear call, values can overlap the other calls; inactive = above about -39%; note: % is set by controls: 0 for no effect and ±100 for the full control effect
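Cell-based, HFFs, 1000 cells/well, 16 h 37C; cpds in DMSO + HCMV-luc, MOI 1 PFU/cell; 72 h 37C; OneGlo luminescence after 5 min RT; norm. to buffer vs Salinomycin 10uM.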
HCV inh: inhibitors of hepatitis C virus infection; Huh7.5.1 HCVcc-Cre infection, luciferase reporter, 44 h; Potency, µM (highest dose often 41.8 µM), for the others: top-dose activity change, negative = inhibition, most hits filed as inhibitors; actives 3.4% (n = 340,000); note: potency is the fitted concentration of half-maximal effect; % is set by controls: 0 for no effect and ±100 for the full control effect
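A cell-based infection assay in which seeded cells (1,000 per well) receive test compound after 4 h, are inoculated with HCVcc-Cre at approximately 0.5 moi, and are incubated 44 h before luminescence detection.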
Pf growth 48h: P. falciparum growth inhibition at 48 hours (one generation); P. falciparum luciferase growth in erythrocytes, 48 h; Potency, µM (series often up to 28.7 µM), inactives show at the highest dose activity change, negative = inhibition, most hits filed as inhibitors; actives 5.9% (n = 310,000); note: potency is the fitted concentration of half-maximal effect; % is set by controls: 0 for no effect and ±100 for the full control effect
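First compound was added to culture medium, then infected red cells at 0.1% parasitemia and 2% hematocrit (final). After incubation at 37 C under 5% CO2, luciferase detection reagent was dispensed and light output recorded.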
Sm TGR inh: inhibitors of Schistosoma mansoni thioredoxin glutathione reductase; Q962Y6; purified TGR, DTNB reduction, TNB absorbance 405 nm; Potency, µM (titrated, usually from 114 µM), inactives show top-dose activity change, negative = inhibition, usual class: inhibitors; actives 3% (n = 360,000); AID 485364; note: potency is the fitted concentration of half-maximal effect; % is set by controls: 0 for no effect and ±100 for the full control effect; nearly all actives have a fitted effect of over 60% in size
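First, TGR (20 nM dispensed) and NADPH were mixed with compound. Second, a 15 min room-temperature incubation followed. Third, further NADPH and then DTNB were added to start the reaction. Finally, TNB absorbance was monitored kinetically.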
SARS PLpro yeast: inhibitors of SARS-CoV papain-like protease in yeast | S. cerevisiae expressing SARS-CoV PLpro, growth rescue | Potency, µM (doses to about 32.9 µM), for the others: at the highest dose activity, positive = growth rescue, hits mostly activators | actives 0.19% (n = 330,000) | AID 485353; calls by dose curve; note: potency is the fitted concentration of half-maximal effect; 0% is about no effect; nearly all actives have a fitted effect of over 55% in size
Pf growth 96h: P. falciparum growth inhibition at 96 hour, primary screen for plastid delayed-death inhibitors. AID 504834. P. falciparum luciferase reporter growth, 96 h. actives 6.9% (n = 320,000). Potency, µM (titrated, usually from 28.7 µM), for inactives: top-dose activity change, negative = inhibition, usual class: inhibitors; note: potency is the fitted concentration of half-maximal effect; % is set by controls: 0 for no effect and ±100 for the full control effect
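Infected RBCs, 2% Hct / 0.05% parasitemia final; luciferase-reporter P. falciparum; cpd 96 h, 37 C, 5% CO2; luciferase detection reagent; luminescence.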
* hit, by the source's call; u = inconclusive; x = no result shown; ! = not active in a repeat; [ ] = remark or other dose. In the library only some 15% were active in any assay of this set; here they are far more common. Unless noted, calls come from the whole dose curve; as a rule, active = well fitted curve in the direction sought with a large enough effect; inconclusive = small, poorly fitted or top-dose-only effect, or another doubt; inactive = no such curve, though single readings can be large; an effect the other way counts as inactive or inconclusive.

SMILES	HCMV inh	HCV inh	Pf growth 48h	Sm TGR inh	SARS PLpro yeast	Pf growth 96h
O=C(CSc1nnc(Cc2cccs2)n1Cc1ccco1)Nc1cc(Cl)cc(Cl)c1	35	u	-29%	35µM*	-11%	31%
CC1C(=O)OC2C1CCC1(C)CCC(=O)C(C)C21 (stereo unspecified)	-32	9%	2%	3.5µM*	0%	36%
O=C(Cc1ccc(Cl)cc1)Nc1ccncc1	u	10µM*	4%	-1%	-1%	-6%
CCOc1cccc(NC(=O)C2CC(=O)N(C)C(=Nc3cccc(F)c3)S2)c1 (stereo unspecified)	43	-54%	u	0%	-7%	u
CC(C)CC1NC(=O)C(CCCN)NC(=O)C(C(C)C)NC(=O)C2CCCN2C(=O)C(Cc2ccccc2)NC(=O)C(CC(C)C)NC(=O)C(CCCN)NC(=O)C(C(C)C)NC(=O)C2CCCN2C(=O)C(Cc2ccccc2)NC1=O (stereo unspecified)	x	x	-99%	x	x	2.4µM*
Cn1c(=O)c(=O)n(C)c2cc(NS(=O)(=O)c3ccc(Br)cc3)c(Cl)cc21	21	x	x	3%	x	x
COc1ccc(CCCNC(=O)C2Cc3c(-c4cccc(C(C)=O)c4)ccnc3O2)cc1 (stereo unspecified)	-6	x	x	x	x	x
O=C(CSc1ccc(-c2ccccn2)nn1)Nc1ccc(F)c(F)c1	-90*!	10µM*	-21%	24%	u	-102%
Cc1ccc(-c2nnc(-c3ccccc3)c(-c3ccccc3)n2)cc1	u	-6%	10%	-9%	-39%	u
Cc1cc(C)cc(-n2nnc(C(=O)NCc3ccc(Cl)cc3)c2N)c1	-34	u	u	3%	-3%	-19%
O=C(COc1ccc(Cl)cc1)Nc1cccc(S(=O)(=O)NCc2ccco2)c1	-12	32µM*	-30%	-13%	8%	-22%
CC/C(=N\NC(=O)c1c[nH]c2ccccc12)c1cccs1	85	-10%	u	-3%	2%	13µM*
CN(C)c1ccc(CNC(=O)CC[C@H]2O[C@@H](n3cnc4c(NC(=O)c5ccccc5)ncnc43)[C@H](O)[C@@H]2O)cc1	18	x	x	x	x	x
CCn1c(=O)c([N+](=O)[O-])c(N2CCN(Cc3ccc4c(c3)OCO4)CC2)c2ccccc21	-64*	11µM*	u	18%	-1%	u
COc1ccc(C)cc1NC(=O)c1noc2c1CSc1ccccc1-2	50	x	x	9%	x	x
CCCC(=O)N1CCC1(C)C(=O)Nc1ccc(OC(F)F)cc1 (stereo unspecified)	5	x	x	x	x	x
O=C(Nc1ccc([N+](=O)[O-])cc1)N1CCCCCC1	12	-8%	-13%	-3%	x	u
COc1ccc(C2C3=C(CC(C)(C)CC3=O)Oc3ncn(Cc4ccccc4)c(=N)c32)cc1 (stereo unspecified)	u	u	x	8%	-26%	13µM*
Cc1cc(NC(=O)CS(=O)(=O)Cc2ccccc2)no1	-33	21%	8%	x	0%	-1%
COc1ccc(NC(=O)c2cc3n(n2)C(C(F)(F)F)CC(c2ccco2)N3)cc1 (stereo unspecified)	-15	u	u	-26%	5%	25%
O=C1CC(N2CCOCC2)C(=O)N1Cc1ccc(N2CCCC2=O)cc1 (stereo unspecified)	49	6%	x	-1%[11.4 µM]	0%	173%
C/C(=N\NC(N)=S)c1ccc2c(c1)OCCO2	31	u	-14%	-10%	2%	u
Cc1cc(C(=O)COc2cc(F)ccc2[N+](=O)[O-])c(C)n1CC1CCCO1 (stereo unspecified)	-66*	5%	x	x	-3%	x
CC(C)(C)c1ccc(-c2nnc(SCC(=O)NC3CCS(=O)(=O)C3)n2N)cc1 (stereo unspecified)	27	1%	55%	14%	-5%	92%
O=C(NC1CCCCC1)c1cccc2c(-c3ccc(F)c(F)c3)coc12	-14	x	x	x	x	x
SMILES	HCMV inh	HCV inh	Pf growth 48h	Sm TGR inh	SARS PLpro yeast	Pf growth 96h
O=C1CC(N2CCN(C/C=C/c3ccccc3)CC2)C(=O)N1Cc1ccc(N2CCCC2=O)cc1 (stereo unspecified)	-15	u	u	-30%	-7%	u
CC(C)OCCCn1c(=O)c2ccccc2n2c(CCC(=O)NC3CCN(Cc4ccccc4)CC3)nnc12	-14	u	u	1%	3%	15µM*
CSCC[C@H](NC(=O)c1ccc(Cl)c(S(=O)(=O)N2CCCC2)c1)c1nc2ccccc2[nH]1	44	-10%	12µM*	-4%	3%	10µM*
COc1ccc(OC)c(NC(=O)CCNS(=O)(=O)c2cccc3nonc23)c1	-22	13%	-1%	-6%	-2%	-4%
CSc1ccccc1NC(=O)CN(C)CC(=O)c1[nH]c(C)c(C(C)=O)c1C	29	u	x	x	-13%	x
CCOC(=O)c1c(CC(C)C)csc1NC(=O)COC(=O)c1ccc(O)cc1	-19	u	u	0%	2%	9.3µM*
CC(C)N(Cc1ccccc1)C(=O)COC(=O)/C=C/c1cnc2ccccc2n1	-25	2%	12%	-22%	1%	44%
CCOc1cc(C(N)=O)cc(Cl)c1OCc1ccccc1	-10	13µM*	-1%	x	-5%	15%
O=C1N[C@@H](Cc2ccccc2)C(=O)N2CCCC12 (stereo partly specified)	-3	15%	x	x	-13%	x
O=C(N/N=C/c1ccc[nH]1)c1cc2ccccc2cc1O	-99*	u	u	u	2%	1%
O=C(OCc1ccccc1)N1CCC2CC1c1cc(NCCc3ccccc3)ccc12 (stereo unspecified)	-6	-3%[8.37 µM]	x	x	x	x
O=C(/C=C/c1ccc(OC(F)F)cc1)Nc1cccc(S(=O)(=O)N2CCOCC2)c1	-75*	5.6µM*	-13%	-21%	1%	u
CC1(C)[C@H]2CC=C(CN3CCC(N4CCC(C(=O)N5CCCC5)CC4)CC3)[C@@H]1C2	-34	32µM*	u	-3%[57.1 µM]	-1%	13%
CC(C)(C)N1C(=O)c2ccc(C(=O)Nc3cc(C(=O)O)cc(C(=O)O)c3)cc2C1=O	-8	5%	0%	3%	2%	-3%
O=c1c(O)c(-c2cc(O)c(O)c(O)c2)oc2cc(O)cc(O)c12	u	-19%	3%	3.5µM*	x	-17%
COc1cccc(CNC(=O)CCS(=O)(=O)c2cccc3nonc23)c1	14	10%	11%	45µM*	-1%	99%
CC(C)Oc1ccc(S(=O)(=O)N2CCOCC2)cc1NC(=O)Cc1c(F)cccc1Cl	-14	u	u	1%	3%	u
CCCCCC(=O)NC(NC(=S)N1CCOCC1)C(Cl)(Cl)Cl (stereo unspecified)	-5	-8%	8.3µM*	-1%	u	-3%
Cc1ccc(S(=O)(=O)N2CCN(C(=O)COC(=O)c3nc(Cl)ccc3Cl)CC2)c(C)c1	0	-4%	x	x	x	x
O=C(Nc1ccc(Br)cc1)c1ccc(F)c(S(=O)(=O)N2CCc3ccccc32)c1	-92*	x	x	3%	x	x
